# A selection: hits, their analogues and other compounds. The true share with any hit is near 3.3%.
# PfGluPho inh – PfG6PD (Plasmodium falciparum) enzyme inhibition; PfGluPho enzyme, NADPH resazurin-diaphorase fluorescence; inhibition, % at 20 µM; hit rate 0.78% among 350,000; AID 504690;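 active = inhibition reaching at least a set limit at 20 µM in the primary screen, cut at about 59% in these data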
# UHRF1 MBD2 ctr – human UHRF1 methylated DNA binding inhibitors; Q96T88; UHRF1 binding to methylated oligo, TR-FRET; inhibition, % at 4.4 µM; hit rate 0.75% among 370,000; AID 687016;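 also: UHRF1 SRA domain binding a hemimethylated CpG hairpin DNA probe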
# Target sequence (Q96T88 whole entry, looked up, the tested form may be a part): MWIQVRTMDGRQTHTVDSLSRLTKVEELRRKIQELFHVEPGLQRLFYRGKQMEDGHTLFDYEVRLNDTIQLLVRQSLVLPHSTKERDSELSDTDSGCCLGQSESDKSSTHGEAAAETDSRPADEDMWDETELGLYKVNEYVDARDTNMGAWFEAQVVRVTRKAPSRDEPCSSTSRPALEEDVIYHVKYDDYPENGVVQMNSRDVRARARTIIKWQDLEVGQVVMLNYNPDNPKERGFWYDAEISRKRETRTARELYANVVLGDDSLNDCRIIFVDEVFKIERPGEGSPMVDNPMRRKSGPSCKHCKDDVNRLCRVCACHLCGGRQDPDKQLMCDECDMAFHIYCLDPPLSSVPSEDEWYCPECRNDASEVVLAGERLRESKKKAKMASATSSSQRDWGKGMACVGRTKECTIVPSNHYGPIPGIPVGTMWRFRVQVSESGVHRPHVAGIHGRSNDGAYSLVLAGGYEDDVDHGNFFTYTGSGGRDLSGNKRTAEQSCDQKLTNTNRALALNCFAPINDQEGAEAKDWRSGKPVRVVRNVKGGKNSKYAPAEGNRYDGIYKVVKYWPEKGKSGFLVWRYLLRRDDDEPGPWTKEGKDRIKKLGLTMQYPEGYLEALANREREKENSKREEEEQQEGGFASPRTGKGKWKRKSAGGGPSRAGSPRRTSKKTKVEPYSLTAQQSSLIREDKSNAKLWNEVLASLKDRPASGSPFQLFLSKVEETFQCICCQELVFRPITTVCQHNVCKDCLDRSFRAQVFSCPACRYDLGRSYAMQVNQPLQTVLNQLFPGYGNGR
# PRMT1 FP inh – PRMT1 (human) inhibition, primary screen; Q99873; recombinant PRMT1, activity-based probe fluorescence polarization; inhibition, % at 2.79 µM; hit rate 1.3% among 370,000; AID 652257;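 active = inhibition above about 21% made by adding two undisclosed values, limit read from the data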
# MBD2 DNA inh – inhibitors of human MBD2 binding to methylated oligonucleotide; inhibition, % at 4.4 µM; AID 686964; TR-FRET; hit rate 0.31% among 370,000; Q9UBB5; in the data active = inhibition above about 13%
# M18AAP inhibitor – PfM18AAP enzyme inhibition; inhibition, % at 7.35 µM; AID 1822; hit rate 1.2% among 290,000; recombinant PfM18AAP, H-Glu-NHMec fluorogenic cleavage;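 active = inhibition above the campaign mean inhibition over all tested compounds plus 3 SD, cut at about 28% in these data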
# PfGluPho conf – confirmation of Plasmodium falciparum G6PD inhibitors. shares compounds with PfGluPho inh. recombinant PfGluPho, NADPH-diaphorase-resazurin fluorescence. inhibition, % at 20 µM. hit rate 34% among 2,400. AID 504753;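 active = inhibition of at least 50% at 20 µM in any single replicate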
# Diaph ctr 10uM – inhibits diaphorase or oxidizes, flagging false PfG6PD hits. shares compounds with PfGluPho inh. diaphorase-coupled resazurin reduction, fluorescence, NADPH 10 uM. hit rate 39% among 820. inhibition, % at 20 µM;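 active = average inhibition reaching 50% or more with the compound at 20 µM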;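 also: resorufin red fluorescence formed as diaphorase reduces resazurin using NADPH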
# Diaph ctr 30uM – diaphorase inhibition or oxidation at 30 uM NADPH; shares compounds with PfGluPho inh; AID 504863; Diaphorase/resazurin coupled assay, resorufin fluorescence; inhibition, % at 20 µM; hit rate 29% among 820;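 active = inhibition averaging 50% or more, tested at 20 µM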
# PRMT1 confirm – confirmation of human PRMT1 inhibitors. hit rate 42% among 3,300. shares compounds with PRMT1 FP inh. recombinant His-PRMT1, activity-based probe fluorescence polarization. inhibition, % at 2.79 µM;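 active = mean inhibition across replicates above the hit cutoff derived for the earlier primary screen, cut at about 22% in these data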
# UHRF1 ctr MBD2 – inhibits human UHRF1 binding to methylated oligonucleotide, MBD2 counter-screen; TR-FRET; inhibition, % at 4.4 µM; hit rate 25% among 1,000; shares compounds with MBD2 DNA inh;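 also: UHRF1 SRA domain binding a labeled hemimethylated CpG hairpin DNA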
# MBD2 DBD conf – confirmation of human MBD2-DBD methylated oligonucleotide binding inhibitors. TR-FRET MBD2-DBD binding to methylated oligonucleotide. shares compounds with MBD2 DNA inh. AID 720531. hit rate 26% among 1,000. inhibition, % at 4.4 µM; in the data active = inhibition above about 14%
# Numbers stand for hits; n = inactive; x = not tested or not shown; ! = not active in a repeat. Rule as the data show it, unless noted: active = inhibition above about 21%; inactive = the rest.
SMILES,PfGluPho inh,UHRF1 MBD2 ctr,PRMT1 FP inh,MBD2 DNA inh,M18AAP inhibitor,PfGluPho conf,PRMT1 confirm,others
COc1cccc(C2CC(=O)N3CN(c4cccc(Cl)c4C)CSC3=C2C#N)c1OC (stereo not drawn),86,n,29,n,n,n,54,
O=Cc1coc([B-](F)(F)F)c1,x,n,n,n,x,x,x,
CN(C)c1ncc(C2=C(Cl)C(=O)C(N3CCCC3)=C(Cl)C2=O)s1,91,73,68,24,n,98,x,Diaph ctr 10uM=n;Diaph ctr 30uM=n;UHRF1 ctr MBD2=36;MBD2 DBD conf=24
O=C(CCCN1C(=O)/C(=C/c2cccs2)SC1=S)Nc1ccc(O)c(C(=O)O)c1,x,x,x,x,n,x,x,
C(=Cc1c[nH]c2ccccc12)c1nccc2ccccc12,65,n,52,n,x,n,n,
CC(Sc1nnc(C2CC2)n1C1CC1)C(=O)NCc1cccs1 (stereo not drawn),n,n,n,n,x,x,x,
CCCC(C(=O)NC1CCCC1)N(CC1CCCO1)C(=O)CNS(=O)(=O)c1ccc(F)cc1 (stereo not drawn),n,n,n,n,n,x,x,
CC(=O)Nc1ccc(NS(=O)(=O)c2ccc(CN3C(=O)c4cccnc4C3=O)cc2)cc1,n,n,n,n,n,x,x,
COC1=CC(=O)c2ccccc2C1=O,n,x,x,x,x,x,x,
O=C(CNS(=O)(=O)c1ccc(Cl)s1)N1CCN(c2ccccn2)CC1,x,n,n,n,x,x,x,
CCN(CC)c1ccc(C=Nn2c(-c3cc(C)[nH]n3)n[nH]c2=S)cc1,x,n,n,n,x,x,x,
COc1cccc(-n2nc3c(=O)n(Cc4ccccc4Cl)nc(C)c3c2C)c1,n,n,n,n,n,x,x,
COc1ccc(C2CC(=O)N3C(=C2C#N)SCC3(O)c2ccccc2)cc1 (stereo not drawn),n,n,n,n,n,x,x,
COc1ccc(-n2nnnc2C(c2cccc3ccccc23)N2CCN(C/C=C/c3ccccc3)CC2)cc1 (stereo not drawn),x,n,n,n,x,x,x,
CC(C)(NC(=O)c1ccccc1)c1nc2ccccc2s1,60,n,59,n,x,n,82,
O=C(COc1ccccc1F)OCC(=O)c1ccc([N+](=O)[O-])cc1,88,n,46,n,x,52,34,Diaph ctr 10uM=n;Diaph ctr 30uM=n
COc1ccccc1N1C(=O)C(Cl)=C(Nc2ccccc2O)C1=O,n,n,40,n,n,x,26,
O=C(OCc1nnc(-c2ccc(Br)cc2)o1)c1ccco1,n,n,n,n,n,x,x,
COC1=C(OC)C(=O)C(Sc2ccc3ccccc3c2)=CC1=O,128,n,95,n,x,106,94,Diaph ctr 10uM=82;Diaph ctr 30uM=n
O=C(CSC1CC(=O)N(c2ccc(C(=O)O)cc2)C1=O)Nc1ccc2ccccc2c1 (stereo not drawn),n,n,n,n,n,x,x,
C=CC(=O)N1C/C(=C/c2ccc(F)cc2)C(=O)/C(=C\c2ccc(F)cc2)C1,62,40,n,15,x,n,x,UHRF1 ctr MBD2=25;MBD2 DBD conf=15
CCN(CC)c1ccc(N)cc1S(=O)(=O)Nc1ccccc1OC,67,n,46,n,n,n,n,
O=C(NNc1nc2c(F)cccc2s1)C1COc2ccccc2O1 (stereo not drawn),n,n,n,n,n,x,x,
Nc1c(C(=O)NCc2ccccc2)sc2nc(N3CCOCC3)c3c(c12)CCCC3,n,n,n,n,n,x,x,
O=c1c2ccccc2sn1-c1ccc(Cl)cc1Cl,129,n,74,n,x,109,94,Diaph ctr 10uM=n;Diaph ctr 30uM=n
SMILES,PfGluPho inh,UHRF1 MBD2 ctr,PRMT1 FP inh,MBD2 DNA inh,M18AAP inhibitor,PfGluPho conf,PRMT1 confirm,others
S=C(NCc1ccco1)NCc1ccco1,79,27,27,n,x,n,n,
COc1cc(N=c2ssnc2Cl)c(OC)cc1Cl,105!,n,94,n,29,64,91,Diaph ctr 10uM=n;Diaph ctr 30uM=n
NC1=[N+](Cc2ccccc2)C(Cc2ccccc2)C2C(=C3CCCCC3n3c(=O)n(-c4ccccc4)c(=O)n32)N1 (stereo not drawn),x,n,n,n,x,x,x,
COc1ccc(OC)c(N=c2ssnc2Cl)c1,82,n,75,n,n,n,81,
COC(=O)[C@@]12CCCCC3=C1N(CCC3)C(=O)[C@H]2CC(=O)NCCCN1CCCC1=O,x,n,n,n,x,x,x,
Cc1ccc(Cc2c(-c3cccc(Br)c3)nc3ccc(C)cn23)cc1,x,n,n,n,x,x,x,
COc1ccccc1N1CSC2=C(C#N)C(c3ccc(SC)cc3)CC(=O)N2C1 (stereo not drawn),67,n,39,n,30,52,64,Diaph ctr 10uM=n;Diaph ctr 30uM=n
CC(=O)Nc1ccc2c(c1)C(=Nc1ccc(C)cc1)c1ccccc1-2,n,n,n,n,x,x,x,
Cc1ccc(/C=C/C(=O)N2CC(C)CC(C)C2)o1 (stereo not drawn),72,n,40,n,n,n,n,
Cc1cc(/C=C(\C#N)c2nc3ccccc3[nH]2)c(C)n1C,n,n,28,n,n,x,n,
CCc1ccccc1N1CSC2=C(C#N)C(c3cc(OC)c(OC)cc3OC)CC(=O)N2C1 (stereo not drawn),67,n,62,n,37,n,79,
COc1ccc(C(=O)N2CCCC2(C#N)c2ccccc2)cc1[N+](=O)[O-] (stereo not drawn),n,n,n,n,n,x,x,
CN(CCOC(=O)CC1C=CCC1)C1CN(Cc2cn(Cc3ccccc3Cl)nn2)S(=O)(=O)C1 (stereo not drawn),x,n,n,n,x,x,x,
CC1=C(C)CS(=O)N(S(=O)(=O)c2ccc(Cl)cc2)C1 (stereo not drawn),60,n,34,n,n,49,43,Diaph ctr 10uM=n;Diaph ctr 30uM=n
O=C(/C=C/c1cccs1)Nc1scc(-c2ccccc2)c1C(=O)O,70,22,n,14,n,n,x,UHRF1 ctr MBD2=n;MBD2 DBD conf=n
Cc1ccc(Nc2nc(-c3ccc(S(=O)(=O)N4CCOCC4)cc3)cs2)cc1,n,n,26,n,n,n,n,
COC(=O)c1c(-c2cccnc2)csc1NC(=O)c1cc(C)on1,62,n,29,n,n,n,n,
Nc1ccc2nc3c(=O)n(C4CCCCC4)c(=O)[nH]c3nc2c1,n,n,145,n,n,x,132,
CN(C(=S)Nc1ccccc1)c1ccccc1,n,n,n,n,n,x,x,
c1cc(CNc2ccc3c(c2)OCO3)ccn1,61,n,37,n,n,53,n,Diaph ctr 10uM=n;Diaph ctr 30uM=n
Cc1nn(CC(=O)N2CCC(N3CCCCC3)CC2)c(=O)c2c1sc1ccccc12,n,n,n,n,n,x,x,
COc1cc(OC)c(C2CC(=O)N3CN(C)CSC3=C2C#N)cc1OC (stereo not drawn),61,n,42,n,n,n,77,
CCN(CC)CCCNc1ccc2ncn3c4ccc(O)cc4c(=O)c1c23,80,n,116,n,x,n,133,
ClC(Cl)(c1nnnn1-c1ccccc1)c1nnnn1-c1ccccc1,88,n,90,n,n,78,91,Diaph ctr 10uM=n;Diaph ctr 30uM=n
